A number with no mark means an inactive call. Results filed as inconclusive are left out. A call without a number means that no potency is given here. The source made the active and inactive calls. The call rests on the fitted dose curve; in most records, active means well fitted curve in the direction sought with a large enough effect in the repeat runs; inconclusive means weak or mixed curves; inactive means no such curve, though single readings can be large; an effect the other way counts as inactive or inconclusive.
Tests used:
[1] = Human pregnane X receptor (PXR) small molecule agonists, qHTS cell viability counter screen (AID 1346977); further: nearly all actives have a fitted effect of over 50% in size
Summary of the method: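 PXR-Luc HepG2, 2,000 cells/well, 5% charcoal-stripped FBS; 5hr settle; cpd 24hr, 37C/5% CO2; CellTiter-Fluor at 23hr, read 1hr later (fluorescence).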

[2] = Caspase-3/7 induction in HepG2 cells by small molecules, qHTS assay (AID 1346978); further: nearly all actives have a fitted effect of over 15% in size
Summary of the method: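 Wild-type HepG2 cells (2,000/well) were settled 5 h at 37 C, 5% CO2, then exposed to compounds in DMSO for 17 h. Caspase-3/7 activity was read by luminescence 30 min after adding Caspase-Glo 3/7 reagent at room temperature.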

[3] = Caspase-3/7 induction in CHO-K1 cells by small molecules, qHTS cell viability counter screen (AID 1346979); further: nearly all actives have a fitted effect of over 35% in size
Summary of the method: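 Cells (CHO-K1, wild type) are plated at 1,500 per well and incubated 5hr. Test compounds in DMSO are then pinned in, followed by 16hr at 37C and 5% CO2. Viability is read by CellTiter-Fluor fluorescence after 1hr.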

[4] = Caspase-3/7 induction in CHO-K1 cells by small molecules, qHTS assay (AID 1346980); further: nearly all actives have a fitted effect of over 15% in size
Summary of the method: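 Wild-type cells were seeded at 1,500 per well and settled 5 hr at 37 C, 5% CO2, then exposed to DMSO-dissolved compounds for 17 hr. Caspase-Glo 3/7 reagent was added, and luminescence was read after 30min at room temperature.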

[5] = Caspase-3/7 induction in HepG2 cells by small molecules, qHTS cell viability counter screen (AID 1346981); further: series mostly up to about 92 µM; nearly all actives have a fitted effect of over 30% in size
Summary of the method: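 Viability determined by CellTiter-Fluor fluorescence in HepG2 wells also used for the luminescent Caspase-Glo 3/7 read. Compounds were present for 16 hr at 37 C, 5% CO2 before reagent addition.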

[6] = target: Nuclear receptor subfamily 1 group I member 2 (Homo sapiens) (UniProt O75469); test: Human pregnane X receptor (PXR) small molecule agonists, qHTS assay (AID 1346982); further: nearly all actives have a fitted effect of over 35% in size; further: potency means the concentration at half of the fitted maximal effect
Summary of the method: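 Compound-induced hPXR transactivation of a CYP3A4 luciferase reporter was scored in HepG2 PXR-Luc cells over 24 hr at 37 C, 5% CO2, by luminescence.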

[7] = target: Cytochrome P450 2D6 (Homo sapiens) (UniProt P10635); test: Cytochrome P450 Family 2 Subfamily D Member 6 (CYP2D6) small molecule antagonists: luciferase reporter qHTS assay (AID 1671196); further: nearly all actives have a fitted effect of over 50% in size; further: potency means the concentration at half of the fitted maximal effect
Summary of the method: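 Each well received CYP2D6 with its proluciferin substrate and chemical, sat 10 min, then got NADPH regeneration solution for 1 h at room temperature. Luminescence in RLU served as the activity measure.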

Sequence of Cytochrome P450 2D6 (Homo sapiens) (P10635 whole entry, looked up): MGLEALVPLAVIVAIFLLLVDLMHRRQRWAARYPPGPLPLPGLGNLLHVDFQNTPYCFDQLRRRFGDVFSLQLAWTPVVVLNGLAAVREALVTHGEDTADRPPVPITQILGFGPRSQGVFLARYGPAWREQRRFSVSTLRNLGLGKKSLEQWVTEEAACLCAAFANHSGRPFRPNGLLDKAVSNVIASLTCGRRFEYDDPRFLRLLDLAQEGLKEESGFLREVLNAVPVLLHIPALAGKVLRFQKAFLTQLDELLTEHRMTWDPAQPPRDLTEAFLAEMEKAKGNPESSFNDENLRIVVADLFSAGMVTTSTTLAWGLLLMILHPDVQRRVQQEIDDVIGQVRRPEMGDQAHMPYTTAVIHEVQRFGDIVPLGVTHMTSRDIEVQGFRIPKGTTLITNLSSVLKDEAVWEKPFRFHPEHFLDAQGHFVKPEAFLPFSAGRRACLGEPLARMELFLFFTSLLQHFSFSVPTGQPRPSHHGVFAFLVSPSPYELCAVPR
Sequence of Nuclear receptor subfamily 1 group I member 2 (Homo sapiens) (O75469 whole entry, looked up): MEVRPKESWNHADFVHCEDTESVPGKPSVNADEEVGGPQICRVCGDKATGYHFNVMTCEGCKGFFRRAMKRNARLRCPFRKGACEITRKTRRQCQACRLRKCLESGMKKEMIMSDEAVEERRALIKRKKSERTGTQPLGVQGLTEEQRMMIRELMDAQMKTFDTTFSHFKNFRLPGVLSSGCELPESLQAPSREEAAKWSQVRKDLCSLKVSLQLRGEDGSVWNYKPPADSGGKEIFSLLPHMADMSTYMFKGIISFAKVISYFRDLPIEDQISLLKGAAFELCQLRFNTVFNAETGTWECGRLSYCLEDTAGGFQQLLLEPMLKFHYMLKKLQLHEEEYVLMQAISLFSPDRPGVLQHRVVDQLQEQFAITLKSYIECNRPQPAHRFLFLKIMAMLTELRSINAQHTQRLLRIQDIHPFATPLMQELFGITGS

Nc1cc(N)cc(C(=O)O)c1
Potency [1]: inactive
outcome [2]: inactive
Potency [3]: inactive
outcome [4]: inactive
outcome [5]: inactive
Potency [6]: 34.4 µM (active)
Potency [7]: 35.6 µM (active)

O=C1CC2(CCCC2)CC(=O)N1
Potency [1]: inactive
outcome [2]: inactive
Potency [3]: inactive
outcome [4]: inactive
outcome [5]: inactive
Potency [6]: inactive
Potency [7]: inactive

CC(C)(C)C(=O)/C=C/c1ccc(Cl)cc1
Potency [1]: inactive
outcome [2]: inactive
Potency [3]: inactive
outcome [4]: inactive
outcome [5]: inactive
Potency [6]: 54.5 µM (active)
Potency [7]: inactive

C=C(C)C(=O)NCCC[N+](C)(C)C
Potency [1]: inactive
outcome [2]: inactive
Potency [3]: inactive
outcome [4]: inactive
outcome [5]: inactive
Potency [6]: inactive
Potency [7]: inactive

COC[C@H](c1ccc(C(F)(F)F)cc1)N1CCN(C2(C)CCN(C(=O)c3c(C)ncnc3C)CC2)C[C@H]1C
Potency [1]: inactive
outcome [2]: inactive
Potency [3]: inactive
outcome [4]: inactive
outcome [5]: inactive
Potency [6]: inactive
Potency [7]: 34.7 µM (active)

CCCCCCC(=O)OCC
Potency [1]: inactive
outcome [2]: inactive
Potency [3]: inactive
outcome [4]: inactive
outcome [5]: inactive
Potency [6]: inactive
Potency [7]: inactive

C1C2OC2C2C1C1CC2C2OC12 (stereo not given)
Potency [1]: inactive
outcome [2]: inactive
Potency [3]: inactive
outcome [4]: inactive
outcome [5]: inactive
Potency [6]: inactive
Potency [7]: inactive

CCO[Si](C)(OCC)OCC
Potency [1]: inactive
outcome [2]: inactive
Potency [3]: inactive
outcome [4]: inactive
outcome [5]: inactive
Potency [6]: inactive
Potency [7]: inactive

C=CC(=O)OCCCCCC
Potency [1]: inactive
outcome [2]: inactive
Potency [3]: inactive
outcome [4]: inactive
outcome [5]: inactive
Potency [6]: inactive
Potency [7]: inactive

COc1cccc(Br)c1
Potency [1]: inactive
outcome [2]: inactive
Potency [3]: inactive
outcome [4]: inactive
outcome [5]: inactive
Potency [6]: inactive
Potency [7]: inactive

CC(=O)N[C@@H](CCC(N)=O)C(=O)O
Potency [1]: inactive
outcome [2]: inactive
Potency [3]: inactive
outcome [4]: inactive
outcome [5]: inactive
Potency [6]: inactive
Potency [7]: inactive

CC(O)CN(CCCN(C)C)CCCN(C)C (stereo not given)
Potency [1]: inactive
outcome [2]: inactive
Potency [3]: inactive
outcome [4]: inactive
outcome [5]: inactive
Potency [6]: inactive
Potency [7]: inactive

CC1=CCC2C(C1)C2(C)C (stereo not given)
Potency [1]: inactive
outcome [2]: inactive
Potency [3]: inactive
outcome [4]: inactive
outcome [5]: inactive
Potency [6]: 48.6 µM (active)
Potency [7]: inactive

CCCCN(CCO)CCO
Potency [1]: inactive
outcome [2]: inactive
Potency [3]: inactive
outcome [4]: inactive
outcome [5]: inactive
Potency [6]: inactive
Potency [7]: inactive

COC(=O)CCCC(=O)O
Potency [1]: inactive
outcome [2]: inactive
Potency [3]: inactive
outcome [4]: inactive
outcome [5]: inactive
Potency [6]: inactive
Potency [7]: inactive

— PubChem BioAssay (Tox21)
